Source: PubChem (National Center for Advancing Translational Sciences (NCATS))
BRCA1 expr up: increases BRCA1 expression | MCF7-BRCA1-FFLuc reporter, luminescence, 48 h; response scale: scaled: vehicle 0%, 10 µM genistein 100% | Potency, µM (series often up to 46.1 µM), inactives show top-dose activation, most hits filed as activators | 1.1% of 380,000 active | AID 624202; also: nearly all actives have a fitted effect of over 80% in size
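First, MCF7-BRCA1-FFLuc cells (2000/well) attach for 2 h; next, compounds are pin-added and incubated 48 h at 37 °C; finally, luciferase reagent is added and luminescence read after 15 min.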
VDR inhibitor: inhibitors of human vitamin D receptor. VDR-SRC2-3 peptide fluorescence polarization, 2 h. Potency, µM, for the others: max response, negative = inhibition, actives largely listed as inhibitors. 0.93% of 400,000 active. P11473; also: % is scaled to controls: 0 for no effect and ±100 for the full control effect
Target sequence (P11473 whole entry, looked up): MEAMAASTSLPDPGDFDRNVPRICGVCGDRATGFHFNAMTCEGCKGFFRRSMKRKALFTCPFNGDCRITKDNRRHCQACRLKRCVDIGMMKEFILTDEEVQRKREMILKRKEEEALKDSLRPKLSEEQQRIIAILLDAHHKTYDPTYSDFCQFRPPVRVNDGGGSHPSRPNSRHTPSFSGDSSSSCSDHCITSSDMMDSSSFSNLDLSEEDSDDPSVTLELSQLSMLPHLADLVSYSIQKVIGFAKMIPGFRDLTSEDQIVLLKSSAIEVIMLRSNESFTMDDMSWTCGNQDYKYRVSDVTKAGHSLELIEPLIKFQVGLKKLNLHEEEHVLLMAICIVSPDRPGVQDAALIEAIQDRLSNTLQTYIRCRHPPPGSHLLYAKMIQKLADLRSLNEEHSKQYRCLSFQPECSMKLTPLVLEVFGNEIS
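Signal is fluorescence polarization, reporting how far test compounds block the interaction of VDR with the SRC2-3 coregulator peptide after a 2 h room-temperature incubation.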
PLK1 PBD block: PLK1 (human) polo-box domain binding inhibition | P53350 | Potency, µM, inactives show max response, negative = inhibition, hits mostly inhibitors | Plk1 PBD binding of FITC phosphopeptide, fluorescence polarization | 2.8% of 360,000 active; also: series mostly up to about 57 µM; % is scaled to controls: 0 for no effect and ±100 for the full control effect; nearly all actives have a fitted effect of over 65% in size
Tb PFK block: T. brucei PFK enzyme inhibition; O15648; T. brucei PFK, ADP-Glo luminescence; Potency, µM (top dose mostly 57.5 µM), without a hit: top-dose activity, negative = inhibition, most hits filed as inhibitors; 0.17% of 330,000 active; AID 485367;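 also: 0% = uninhibited 1x PFK enzyme wells and -100% = no-enzyme wells; nearly all actives have a fitted effect of over 60% in size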
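Compounds were pin-transferred as a titration series up to 57 uM into substrate buffer (0.5 mM F6P, 0.1 mM ATP, pH 8.0), then 1.25 nM PFK was added and reactions ran 45 min before ADP-Glo detection.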
The depositor's hits bear a star; u = inconclusive; x = not tested or not shown. Hits are enriched below; roughly 3.9% of the tested compounds scored in any of these assays. Calls follow the shape of the dose curve; as a rule, active = well fitted curve in the direction sought with a large enough effect; inconclusive = small, poorly fitted or top-dose-only effect, or another doubt; inactive = no such curve, though single readings can be large; an effect the other way counts as inactive or inconclusive. Potency is read from the fitted curve at half-maximal effect.

SMILES	BRCA1 expr up	VDR inhibitor	PLK1 PBD block	Tb PFK block
CN=C(c1ccco1)n1c(=S)nc(-c2ccco2)n(C)c1=S	-56%	u	19µM*	0%
c1ccc(Cc2c(C3CCCCC3)nc3c4ccccc4ccn23)cc1	20%	x	-1%	x
COc1cccc(NC(=O)c2ccc(NC(=O)C(C)(C)C)cc2)c1	4µM*	-6%	-10%	0%
CCN(C(=O)c1nn(-c2ccc(OC)c(Cl)c2)c(=O)c2c1c1ccccc1n2C)c1cccc(C(F)(F)F)c1	x	7%	x	x
FC(F)(F)c1nnc(-c2ccccc2)nc1Sc1ccc(Cl)cc1	-95%	71µM*	-30%	-2%
Nc1cccc(-c2cn3cccnc3n2)c1	-3%	-21%	30µM*	1%
COc1ccc(NC(=O)c2ccc(Br)o2)cc1	u	-22%	2%	-3%
COc1cccc(CNC(=O)CCN2C(=O)[C@@H]3Cc4ccccc4CN3C2=O)c1	0%	u	27µM*	-1%
CCOC(=O)C1(C)CCCN(C(=O)c2ccc(-c3ccccc3)cc2)C1 (centres undefined)	0%	x	-8%	x
CCOC(=O)c1c(NC(=O)CSc2nnc(-c3cccnc3)o2)sc(C(C)=O)c1C	8%	u	12µM*	1%
O=C(Cc1ccccc1)c1ccc(O)cc1	11µM*	-13%	-4%	x
COc1cc(C(c2nnnn2C2CCCC2)N2CCc3ccccc3C2)ccc1O (centres undefined)	-14%	-1%	21µM*	4%
O=C(O)c1csc(-c2cccc(Cl)c2)n1	-26%	-23%	27µM*	1%
Cc1cc(CNC(=O)c2cc(COc3ccc(F)c(F)c3)on2)nn1C	8.9µM*	5%	5%	-3%
CC1CCC(NC(=O)CNC(=O)Cc2cccc3ccccc23)CC1 (centres undefined)	-21%	u	24µM*	-2%
O=C(CSc1nnc(-c2ccccc2)o1)Nc1ccccc1F	-42%	u	21µM*	2%
COc1ccc(OC)c(-c2c3c([nH]c(=S)c2C#N)CCCC3)c1	-15%	3%	27µM*	-4%
COc1cccc(Cn2nnc(C(=O)Nc3cc(C)ccc3C)c2N)c1	-17%	0%	x	x
CCc1ccc(-n2c(=O)c3c4c(sc3n(CC(=O)c3ccc(F)cc3)c2=O)CCC4)cc1	x	-10%	x	x
COc1ccccc1NS(=O)(=O)c1cc(NC(=O)c2ccccc2F)ccc1N1CCOCC1	-42%	-1%	27µM*	-12%
COc1cccc(NC2=CC(=O)CC(C)(C)C2)c1	10%	19%	-8%	-2%
COc1ccc(Br)cc1C1C(C(=O)Nc2ccc(C)cc2C)=C(C)Nc2ncnn21 (centres undefined)	-5%	10%	x	x
COc1ccc(-c2nc(CS(=O)(=O)CC(=O)NC3CCCCC3C)c(C)o2)cc1 (centres undefined)	-7%	u	24µM*	1%
O=C(O)c1cccc(-c2csc(C(O)c3ccccc3)n2)c1 (centres undefined)	8%	x	4%	x
COC(=O)c1ccc2nc(-c3ccc(F)cc3)c(CC3CCCCC3)n2c1	-22%	x	2%	x
SMILES	BRCA1 expr up	VDR inhibitor	PLK1 PBD block	Tb PFK block
CCCC(=O)Nc1nc2ccc(OCC)cc2s1	6.3µM*	1%	-15%	3%
CC1CCC(=O)N(CCOc2ccccc2)CC1 (centres undefined)	u	u	27µM*	1%
CSc1cccc(NC(=O)Cn2ncn3c(cc4ccccc43)c2=O)c1	x	3%	x	x
OCCN1CCN(Cc2nc(-c3cccc(Cl)c3)no2)CC1	46%	1%	-15%	-3%
O=C(Nc1ccc(N2CCCC2)cc1)c1cccc(-c2cc3ccccc3oc2=O)c1	30%	u	2.7µM*	u
CC(C)CN(C)C(=O)CCc1nnc(Cc2cccc(C(F)(F)F)c2)o1	10µM*	-13%	-8%	-17%
CNc1cc(F)nc(F)n1	0%	-29%	9.5µM*	-6%
COc1ccc(/C(N)=N/OC(=O)CCc2ccccc2)cc1OC	58%	-6%	-5%	1%
CCCNC(=O)c1noc2c1CCc1cc(OC)ccc1-2	u	-28%	27µM*	4%
CC1CCc2c(sc(NC(=O)C3=COCCO3)c2C(N)=O)C1 (centres undefined)	7.1µM*	-4%	-11%	0%
Cc1ccc(NC(=O)CN2C(=O)CSc3ccc(S(=O)(=O)N(C)C)cc32)cc1C	-3%	-1%	x	x
O=C(C[N+]1(CCO)CCOCC1)c1cccc2ccccc12	22%	x	x	x
COc1ccc(CNc2ccc([N+](=O)[O-])cn2)cc1	10µM*	-6%	-10%	u
c1ccc(CNc2ncncc2-c2ccc3c(c2)OCO3)cc1	x	28µM*	x	x
COC(=O)/C=C1\OCc2ccccc21	x	x	-4%	x
CC(=O)Nc1ccc(NC(=O)CSc2nnc(N)n2-c2ccccc2)cc1	-18%	5%	-9%	x
Cc1cc(C(=O)NCCC2=CCCCC2)ccc1[N+](=O)[O-]	5µM*	2%	-7%	-11%
Cc1ccc(OCC(=O)Nc2cccc(OCc3cc(=O)n4ccccc4n3)c2)cc1C	x	12%	x	x
S=C(NC1CCCCC1)c1ccc2c(c1)OCO2	67%	-19%	19µM*	-7%
O=C1N=c2ccc(Br)cc2=C1c1sc(=S)n(NS(=O)(=O)c2ccccc2)c1O	-58%	u	24µM*	1%
Cc1c(C(=O)NCc2cccc(Cl)c2)sc2nc[nH]c(=O)c12	x	13%	x	x
COc1ccc(-c2csc(C(O)c3ccc(F)cc3)n2)cn1 (centres undefined)	63%	x	5%	x
Cc1nc2c3ccccc3nc(NNC(=O)CCC(=O)NCCC(C)C)n2n1	-17%	-10%	-2%	-3%
COc1ccc(-c2cc(=O)[nH]c3ccccc23)cc1	-40%	5%	-10%	-2%
Cc1cccc(CSCCNC(=O)CN(c2ccccc2)S(=O)(=O)N(C)C)c1	x	-2%	x	x
SMILES	BRCA1 expr up	VDR inhibitor	PLK1 PBD block	Tb PFK block
O=C1CN(C(=O)COC(=O)CCNS(=O)(=O)c2ccc(Cl)cc2)c2ccccc2N1	0%	2%	-10%	4%
CCN(Cc1ccc(Br)s1)C(=O)CSc1nnc(C2CC2)n1C1CC1	-15%	x	0%	x
COc1ccc(-c2cc3ccc(OCC(C)=O)cc3oc2=O)cc1OC	10µM*	-12%	-9%	16%
CCOc1ccc(Sc2cc(C(=O)NCc3ccccc3Cl)c3ccccc3n2)cc1	x	0%	x	x
CNCCc1cnc(CCC(c2ccccc2)c2ccccc2)[nH]1	x	-13%	x	x
CCCCCCNC(=O)c1cc(-c2ccco2)nc2ccccc12	-3%	u	27µM*	-24%
COc1ccc(CNC(=O)C(C)n2nc(C)c3c(C)n(-c4ccc(C)cc4)nc3c2=O)cc1 (centres undefined)	-12%	u	21µM*	0%
COc1ccc(CCNC(=O)c2ccc3nc(-c4ccco4)c(-c4ccco4)nc3c2)cc1OC	-70%	79µM*	27µM*	u
CC1CCC(NC(=O)CCS(=O)(=O)c2ccc3c(c2)NC(=O)CO3)CC1 (centres undefined)	0%	u	17µM*	0%
